Test results as given in PubChem BioAssay AID1465 (SRMLSC, 2008).
Among all 220,000 compounds or so, about 160 (0.073%) were called active.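 How the source made its calls: active means fold induction of absorbance versus untreated yeast above a set limit, then at least 30% activation at any dose in follow-up; inconclusive means repeats straddling the limit, or above it without dose testing; inactive means fold induction below the set limit.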 The list is a sample of the results. Potency and affinity values are given separately.

Test: enhancers of respiration in Yfh1-depleted yeast, dose response, Friedreich's ataxia, plus single-dose screen (AID 1465)
Conditions: S. cerevisiae Yfh1-off respiration, WST-1 reduction, 72 h; at 50 µM; stronger effect = higher value
With `CC[n+]1c(/C=C2/C=C(C)CC(C)C2)sc2ccccc21` (stereo unspecified) the fold induction was 0.96 (inactive).
For `CC[n+]1c(/C=C(\C)SC)sc2ccccc21`, the fold induction was 0.92 (inactive).
With `CC[n+]1c(/C=C2\C=C(C)CC(C)(C)C2)sc2ccccc21` the fold induction was 0.86 (inactive).
With `CC[n+]1c(/C=C2\C=C(C)CC(C)C2)sc2ccccc21` (stereo unspecified) the fold induction was 0.873 (inactive).
In the case of `COc1ccc(C(=O)COC(=O)c2ccc(N(C)C)cc2)cc1`, the fold induction is reported as 1.01 (inactive).
With `Cc1[nH]nc(SCC(=O)NC2CCCC2)c1[N+](=O)[O-]` the fold induction was 1.05 (inactive).
With `COCC(=O)N1CCCN(c2nc3c(C)cccc3cc2C#N)CC1` the fold induction was 0.96 (inactive).
With `CCC(=O)N1COC[C@@H]1Cc1ccccc1` the fold induction was 1.04 (inactive).
With `COC(=O)c1cc2c(ccn2-c2ccc(F)cc2)n1Cc1ccc(C#N)cc1` the fold induction was 1.03 (inactive).
For `O=C(O)C(Cc1ccccc1)N1C(=O)/C(=C/c2ccccc2)SC1=S` (stereo unspecified), the fold induction was 0.93 (inactive).
In the case of `Cn1cccc1/C=C1\SC(=S)N(NC(=O)c2ccccc2)C1=O`, the fold induction is reported as 1.81 (inactive).
With `Cn1cccc1/C=C1\SC(=S)N(Nc2ccccc2)C1=O` the fold induction was 1.02 (inactive).
With `CCC(C(=O)O)N1C(=O)/C(=C/C(C)=C/c2ccccc2)SC1=S` (stereo unspecified) the fold induction was 1.22 (inactive).
With `NC(=O)c1cccc2c(=O)oc3ccccc3c12` the fold induction was 0.99 (inactive).
With `CN1CCN(C(=O)c2cc(C(C)(C)C)cc(C(C)(C)C)c2)CC1` the fold induction was 1.02 (inactive).
With `Cn1nnnc1P(=O)(c1ccccc1)c1ccccc1` the fold induction was 1.15 (inactive).
In the case of `O=C(Nc1ccccc1-c1nc2ccccc2[nH]1)c1ccc(N2C(=O)CCC2=O)cc1`, the fold induction is reported as 1.11 (inactive).
With `CC1=C(N2CCOCC2)CCC1=O` the fold induction was 0.92 (inactive).
For `O=c1c(N2CCOCC2)c(N2CCOCC2)c1=O`, the fold induction was 1.08 (inactive).
With `Cc1nc2ccc(NC(=O)COc3ccccc3[N+](=O)[O-])cc2s1` the fold induction was 0.97 (inactive).
In the case of `CN(C(=O)COC(=O)c1ccc(Cl)cc1N)C1CCCCC1`, the fold induction is reported as 1.06 (inactive).
With `CC(=O)c1cccc(NC(=O)N2CCCC2C(=O)Nc2c(C)cccc2C)c1` (stereo unspecified) the fold induction was 1.07 (inactive).
With `COc1ccc(C2=NN(c3nc4ccccc4s3)C(=O)/C2=C\N(C)C)cc1` the fold induction was 1.14 (inactive).
With `COc1ccc(C2=NN(c3nc(C)cc(C)n3)C(=O)C2)cc1` the fold induction was 1.09 (inactive).
With `CC(=O)Oc1cccc(-c2nc3ccccc3c(=O)o2)c1` the fold induction was 0.89 (inactive).
In the case of `CCOC(=O)c1[nH]c2ccccc2c1NC(=O)C1CCCCC1`, the fold induction is reported as 1.05 (inactive).
For `Cc1coc2c1C(=O)C(=O)c1c-2ccc2c1CCCC2(C)C`, the fold induction was 1.54 (inactive).
In the case of `Cc1ccc2c3c(cccc13)-c1ccccc1C2=O`, the fold induction is reported as 0.91 (inactive).
In the case of `Cc1ccc(CN2C(=O)CCC2C(=O)NC(C)C)cc1` (stereo unspecified), the fold induction is reported as 1.04 (inactive).
With `COc1ccc2c(c1)c(CCN1C(=O)c3ccccc3C1=O)cn2C(=O)c1ccco1` the fold induction was 1.01 (inactive).
In the case of `CCOc1cc(/C=N\O)cc(Cl)c1OCC`, the fold induction is reported as 0.87 (inactive).
In the case of `CCOc1ccc2nc3ccc4[nH]onc4c3c2c1`, the fold induction is reported as 0.93 (inactive).
With `CCCCNC1=CC(=O)C(=O)c2ccccc21` the fold induction was 2.68 (inactive).
For `O=C1C=C(Nc2ccccc2)c2ccccc2C1=O`, the fold induction was 1 (inactive).
With `O=C(C1CCCO1)N1CCN(C(=S)Nc2ccccc2Cl)CC1` (stereo unspecified) the fold induction was 0.94 (inactive).
In the case of `COCCCn1c(SCc2nnc(-c3ccc(OC)c(OC)c3)o2)nnc1-c1ccncc1`, the fold induction is reported as 1.13 (inactive).
For `COC(=O)N/N=C/c1cc(OC)c(O)c([N+](=O)[O-])c1`, the fold induction was 1.19 (inactive).
For `COc1cc(/C=N/NC(=O)c2ccc(C)nc2)cc([N+](=O)[O-])c1O`, the fold induction was 1.21 (inactive).
With `COC(=O)C1CCN(C(=O)Cc2c(OC)ccc3cc(Br)ccc23)CC1` the fold induction was 0.95 (inactive).
With `CCOC(=O)C1(Cc2cccc(OC)c2)CCN(CC=C(C)C)CC1` the fold induction was 1.02 (inactive).
In the case of `O=[N+]([O-])c1ccc(Sc2cccc3cccnc23)c2cccnc12`, the fold induction is reported as 1.02 (inactive).
With `O=[N+]([O-])c1cccc(CSc2cccc[n+]2[O-])c1` the fold induction was 1.1 (inactive).
For `CCN(C(=O)CSc1ncccc1C(=O)Oc1cccc([N+](=O)[O-])c1)c1cccc(C)c1`, the fold induction was 0.93 (inactive).
With `O=C(NCCNc1ccc([N+](=O)[O-])cc1)c1ccco1` the fold induction was 1.23 (inactive).
With `CCN(CC)S(=O)(=O)c1ccc(N/N=C/c2cccnc2)nc1` the fold induction was 1.09 (inactive).
In the case of `c1cncc(CSc2ccc(-c3cccnc3)nn2)c1`, the fold induction is reported as 1.13 (inactive).
In the case of `Clc1ccc(CSc2ccc(-c3ccccn3)nn2)cc1`, the fold induction is reported as 0.99 (inactive).
In the case of `Cc1cc(C(=O)N/N=C/c2ccccc2Br)no1`, the fold induction is reported as 0.94 (inactive).
For `COC(=O)c1nc(NC2=NCCCCC2)n[nH]1`, the fold induction was 1.02 (inactive).
In the case of `COC(=O)c1cc(OC)c(OC)cc1NC(=O)c1cccc(OC)c1OC`, the fold induction is reported as 1.09 (inactive).
For `O=C(C=C1CCN(c2ncc(C(F)(F)F)cc2Cl)CC1)NNC(=O)Nc1ccccc1`, the fold induction was 0.89 (inactive).
With `O=C1NN(c2ccc(F)cc2)C(=O)/C1=C\c1cnn(-c2ccccc2)c1` the fold induction was 1.14 (inactive).
For `COc1ccc(NC(=O)c2csc3c2CCCCC3)c(OC)c1`, the fold induction was 1 (inactive).
With `COc1ccc(CNC(=O)CCS(=O)(=O)Cc2ccc(C)cc2)c(OC)c1` the fold induction was 0.98 (inactive).
For `CCOC(=O)c1cnn(-c2ccccc2)c1NC(=O)c1ccccc1C`, the fold induction was 0.92 (inactive).
In the case of `COc1ccccc1NS(=O)(=O)c1cccc(C(=O)N/N=C/c2ccccc2OCC(=O)O)c1`, the fold induction is reported as 0.99 (inactive).
For `CCN(CC)c1ccc(/C=N/NC(=O)c2cccc(S(=O)(=O)Nc3ccccc3OC)c2)cc1`, the fold induction was 1.14 (inactive).
In the case of `O=C(NCc1n[nH]c(=S)n1-c1ccc(Cl)c(Cl)c1)c1cccs1`, the fold induction is reported as 0.98 (inactive).
In the case of `O=C(NNC1=C(C(=O)C(F)(F)F)CCC1)c1ccccc1O`, the fold induction is reported as 0.82 (inactive).
For `O=C(NNC1=C(C(=O)C(F)(F)F)CCC1)c1ccc(Cl)cc1`, the fold induction was 1.11 (inactive).
With `O=C(NNC1=C(C(=O)C(F)(F)F)CCC1)c1ccncc1` the fold induction was 1.05 (inactive).
For `O=C(NNC1=C(C(=O)C(F)(F)F)CCC1)c1ccccc1Cl`, the fold induction was 1.02 (inactive).
In the case of `CN(C)c1ccc(NC(=O)C(=O)NCCOc2ccccc2)cc1`, the fold induction is reported as 0.95 (inactive).
For `CC(C)=CC(=O)OCC(=O)Nc1cc(C)cc(C)c1`, the fold induction was 0.86 (inactive).
With `Cc1cc(C)nc(SCc2ccc(C(=O)N/N=C/c3ccccn3)cc2)n1` the fold induction was 1.01 (inactive).
For `CCSc1nc(=O)n(-c2ccccc2)c(C)c1C(C)=O`, the fold induction was 1.05 (inactive).
With `CC(C)C(=O)Nc1cccc(NC(=O)c2cccc([N+](=O)[O-])c2)c1` the fold induction was 0.95 (inactive).
With `Cc1cc(C)n(CC(=O)Nc2ccccc2)n1` the fold induction was 1.01 (inactive).
With `COc1cc(CNC(C)C)c(Br)cc1OC1CCCC1` the fold induction was 1.02 (inactive).
In the case of `Cc1sc2nc(SC3CCOC3=O)n(Cc3ccccc3)c(=O)c2c1C` (stereo unspecified), the fold induction is reported as 0.94 (inactive).
In the case of `CC(C)OCCCNC(=O)CCC(=O)NNc1nc2ccccc2c2nc(-c3ccccc3)nn12`, the fold induction is reported as 0.97 (inactive).
With `O=C1C(Cl)=C(Nc2ccc(O)cc2)C(=O)c2ccccc21` the fold induction was 1.23 (inactive).
For `Cc1ccc(NC2=C(Cl)C(=O)c3ccccc3C2=O)cc1`, the fold induction was 1.27 (inactive).
In the case of `Cc1sc2ncn(CC(=O)Nc3ccccc3F)c(=O)c2c1-c1ccccc1`, the fold induction is reported as 0.95 (inactive).
In the case of `O=C(NCC(c1ccco1)N1CCCCC1)c1ccc2c(c1)S(=O)(=O)c1ccccc1C2=O` (stereo unspecified), the fold induction is reported as 0.99 (inactive).
For `CCCC(=O)c1cc2ccccc2oc1=O`, the fold induction was 1.11 (inactive).
In the case of `Cc1cc(C)nc(SCC(=O)c2cc3ccccc3oc2=O)n1`, the fold induction is reported as 1.02 (inactive).
For `CCCCCC(=O)NC(=S)NNC(=O)CC`, the fold induction was 0.75 (inactive).
In the case of `CCCCC(=O)NC(=S)NNC(=O)CC#N`, the fold induction is reported as 0.83 (inactive).
In the case of `CCCNC(=O)C1(CC2CC(c3ccccc3)=NO2)CCN(C(=O)CCCCCBr)CC1` (stereo unspecified), the fold induction is reported as 1.03 (inactive).
For `O=C(O)COc1ccccc1C(Nc1ccccn1)c1cc(Cl)c2cccnc2c1O` (stereo unspecified), the fold induction was 1.19 (inactive).
With `CCC(=O)NC(c1ccco1)c1cc(Cl)c2cccnc2c1O` (stereo unspecified) the fold induction was 1.13 (inactive).
With `CCCC(=O)NC(c1ccccc1OC)c1ccc2cccnc2c1O` (stereo unspecified) the fold induction was 1.03 (inactive).
In the case of `O=C(NC(c1ccccc1)c1cc(Cl)c2cccnc2c1O)c1cccnc1` (stereo unspecified), the fold induction is reported as 0.87 (inactive).
With `CCCC(=O)NC(c1cccs1)c1cc(Cl)c2cccnc2c1O` (stereo unspecified) the fold induction was 1.06 (inactive).
In the case of `O=C(NC(c1ccc(Cl)cc1)c1cc(Cl)c2cccnc2c1O)c1cccnc1` (stereo unspecified), the fold induction is reported as 1.09 (inactive).
With `CCCCC(=O)NC(c1ccco1)c1cc(Cl)c2cccnc2c1O` (stereo unspecified) the fold induction was 0.91 (inactive).
In the case of `CCC(=O)NC(c1ccccc1OC)c1ccc2cccnc2c1O` (stereo unspecified), the fold induction is reported as 0.67 (inactive).
For `O=C(Cn1c(COc2ccccc2)nc2ccccc21)Nc1cc(Cl)cc(Cl)c1`, the fold induction was 0.92 (inactive).
For `CO/N=C/c1ccc(N2CCN(C(=O)c3ccc(F)cc3)CC2)c([N+](=O)[O-])c1`, the fold induction was 0.84 (inactive).
For `CC(=O)Nc1ccc(CN2CCCC(C(=O)c3ccc(C(F)(F)F)cc3)C2)cc1` (stereo unspecified), the fold induction was 0.88 (inactive).
For `Cc1cc2ccccc2n2c(SCC(=O)NCC3CCCO3)nnc12` (stereo unspecified), the fold induction was 0.94 (inactive).
With `Cc1nc(SC(C)C(=O)Nc2cccc(C(F)(F)F)c2)c2c(C)c(C(=O)O)sc2n1` (stereo unspecified) the fold induction was 1.09 (inactive).
With `COCCNC(=O)c1cnn2c(C(F)F)cc(-c3ccccc3)nc12` the fold induction was 1.17 (inactive).
In the case of `COC(=O)c1ccc(C(=O)OC)c(=O)[nH]1`, the fold induction is reported as 1.03 (inactive).
With `COC(=O)c1ccc(N)cc1O` the fold induction was 1.05 (inactive).
In the case of `COc1ccc(N2CCN(C(=O)c3ccc(C(C)(C)C)cc3)CC2)cc1`, the fold induction is reported as 0.96 (inactive).
In the case of `CC(=O)Nc1nc2cc3c(cc2s1)OCO3`, the fold induction is reported as 0.99 (inactive).
In the case of `COc1ccc(CCNC(=O)COC(=O)Cc2ccc(OC)cc2)cc1`, the fold induction is reported as 0.8 (inactive).
For `CCOC(=O)c1c(C)oc2c1c(C=NCCO)c(O)c1ccccc12`, the fold induction was 1.38 (inactive).
In the case of `CCOC(=O)c1c(C)oc2c1c(CN1CCN(C(=O)OCC)CC1)c(O)c1ccccc12`, the fold induction is reported as 1.19 (inactive).
